FBA Mtb inh – inhibitors of M. tuberculosis fructose-bisphosphate aldolase | purified M. tuberculosis FBA, fluorescence read-out | 360,000 tested, 2.3% active | P9WQA3 | inhibition, % at 1 µM;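 also: 0% = vehicle and 100% = reference inhibitor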
Target sequence (P9WQA3 whole entry, looked up): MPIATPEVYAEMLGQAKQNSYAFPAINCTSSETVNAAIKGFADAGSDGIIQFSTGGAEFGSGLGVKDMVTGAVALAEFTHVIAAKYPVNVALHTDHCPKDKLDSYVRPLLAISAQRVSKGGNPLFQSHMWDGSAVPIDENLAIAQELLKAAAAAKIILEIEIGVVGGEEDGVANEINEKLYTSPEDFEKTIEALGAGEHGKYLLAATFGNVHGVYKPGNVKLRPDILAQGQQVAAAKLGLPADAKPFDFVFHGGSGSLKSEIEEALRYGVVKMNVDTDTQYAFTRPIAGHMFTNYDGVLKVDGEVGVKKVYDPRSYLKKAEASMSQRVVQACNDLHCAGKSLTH
GDH-TPI counter-1 – inhibits GDH-TPI coupling enzymes, artifact for Mtb FBA screen; AID 588335; inhibition, % at 4.8 µM; GDH-TPI coupled enzyme counterscreen, NADH absorbance; 360,000 tested, 1.2% active; in the data active = inhibition above about 30%;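 also: 0% = DMSO wells and 100% = wells lacking the enzyme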
3CLpro inhibitor – SARS-CoV 3CLpro protease inhibition | AID 1706 | P0C6X7 | 290,000 tested, 0.14% active | inhibition, % at 6 µM | recombinant SARS-CoV 3CLpro, quenched FRET peptide cleavage; in the data active = inhibition above about 12%
Vc quorum ag – quorum light induction in luxS cqsA deficient V. cholerae; V. cholerae BH1578 lux reporter, luminescence, 6 h; AID 588436; activation, % at 18.7 µM; 350,000 tested, 0.16% active; in the data active = activation mostly above about 9.7%, no sharp cut-off
PrPC surface inh – inhibitors of human cell surface prion protein PrPC | AID 720596 | 370,000 tested, 0.43% active | inhibition, % at 13.8 µM | P04156 | TR-FRET read-out; in the data active = inhibition above about 24%; also: 0% = median of the test wells and 100% = reference compound wells
Mtb FBA confirm – Mtb FBA inhibition, confirmed; inhibition, % at 1 µM; AID 651616; purified M. tuberculosis FBA, fluorescence read-out; shares compounds with FBA Mtb inh; 5,600 tested, 78% active;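 also: 0% = vehicle wells and 100% = reference inhibitor wells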
GDH-TPI counter-2 – counter-screen for M. tuberculosis FBA inhibitors: GDH-TPI coupled enzyme inhibition; inhibition, % at 1 µM; 5,600 tested, 81% active; AID 652141; shares compounds with FBA Mtb inh; GDH-TPI coupled enzyme counterscreen, fluorescence; in the data active = inhibition above about 10%
* = called active by the depositor; i = inactive; · = not tested or not shown; + = active, no number. Most compounds without a hit are left out; they make up all but 3.9% or so of the library. Rule as the data show it, unless noted: active = inhibition above about 27%; inactive = the rest.

SMILES | FBA Mtb inh | GDH-TPI counter-1 | 3CLpro inhibitor | Vc quorum ag | PrPC surface inh | Mtb FBA confirm | GDH-TPI counter-2
N#Cc1cc2c(ccc3ccccc32)oc1=O | 73.1* | 1.0 | 1.3 | i | 10.2 | 168.1* | 140.7*
CCCC(=O)N1CCC1(C)C(=O)Nc1ccc2nccnc2c1 (centres undefined) | 43.0* | 23.9 | · | i | -7.6 | 45.4* | 23.8*
c1ccc2c(c1)CCN(c1nc3ccccc3n3cnnc13)C2 | 5.3 | 4.3 | -1.6 | -0.3 | 6.8 | · | ·
Cc1cc(OCC(=O)NC2CC(C)(C)NC(C)(C)C2)c2c(C)cc(=O)oc2c1 | 94.0* | 3.0 | -3.2 | -0.3 | 7.0 | 132.1* | 114.1*
Oc1ccccc1CNc1cnc2ccccc2c1 | 39.6* | 13.1 | -0.8 | -0.5 | 9.9 | 5.1 | 3.2
Clc1ccc(CN2CCN(c3ncccn3)CC2)c(Cl)c1 | 3.0 | 6.9 | 1.9 | -0.3 | -0.4 | · | ·
CCCCCC(=O)Nc1ccc2oc(-c3cccnc3)nc2c1 | 84.0* | 4.4 | 3.2 | -0.3 | -0.8 | 47.3* | 43.8*
COC(=O)c1cc2c(c3c4cc(OC)ccc4n(S(=O)(=O)c4cccc(C)c4)c13)C(=O)N(Cc1ccc(C(F)(F)F)cc1)C2 | · | · | · | · | -3.9 | · | ·
COc1ccc(-c2cc3c(=O)n(CC(=O)NCCN4CCCC4)nc(C)n3n2)cc1 | 32.3* | -7.9 | -6.5 | -0.2 | -2.1 | 62.9* | 53.7*
COc1ccc(OC)c(/C=N/NC(=O)CC(=O)NC2CCCCC2)c1 | 104.7* | 2.2 | -1.0 | -0.2 | -5.3 | 152.2* | 122.3*
Cc1c(O)cnc2nn(-c3ccccc3)c(=N)n12 | 90.9* | · | · | · | -2.5 | 81.2* | 52.0*
Cc1ccc(-n2c(-c3ccco3)nc3nc4ccccc4nc32)cc1F | 32.9* | 0.5 | 2.8 | 0.0 | 0.8 | 77.4* | 62.5*
O=C(Nc1ccc(Br)cn1)c1ccc(Cl)s1 | -0.1 | -5.4 | -4.4 | -0.2 | 14.2 | · | ·
Cc1oc2cc([N+](=O)[O-])c(O)c([N+](=O)[O-])c2c1C(=O)c1ccc(Cl)cc1 | 72.0* | 31.2* | 1.4 | 7.4 | -20.8 | 14.5 | 13.2*
Cc1cc(C)c(C)c(OCc2nc(-c3cccnc3)no2)c1 | -1.5 | -1.9 | -0.8 | i | 0.6 | · | ·
N#Cc1c(NC(=O)c2ccc(Br)o2)n(-c2ccccc2)c2nc3ccccc3nc12 | 48.3* | 12.1 | 4.0 | -0.2 | 1.5 | 33.9* | 24.8*
Fc1cccc(-n2c(-c3ccco3)nc3nc4ccccc4nc32)c1 | 51.5* | -7.0 | -1.0 | i | -0.1 | 73.5* | 49.0*
O=C(O)CCc1ccc(-c2ccccc2)n1CC1CCCO1 (centres undefined) | 36.9* | -0.8 | 2.6 | -1.0 | -3.2 | 133.4* | 118.5*
COc1ccc(CCC(=O)Nc2c(-c3ccc(N(C)C)cc3)[nH][nH]c2=O)cc1 | 1.8 | · | · | · | 5.7 | · | ·
CC(C)CC(=O)N1CC=CC[C@@H](c2ccc(Cl)cc2)N(Cc2ccc(Cl)cc2)C(=O)[C@@H]1Cc1ccccc1 | -0.8 | 3.1 | · | i | 0.0 | · | ·
Cc1ccc(Cc2c(C)c(C#N)c3[nH]c4ccccc4n3c2=O)cc1 | 47.8* | -5.3 | 4.6 | -0.1 | 2.0 | 95.5* | 64.6*
CCCc1cc(=O)oc2cc(C)cc(OCC(=O)Nc3cccnc3)c12 | 82.1* | 11.3 | -4.5 | -2.6 | 6.3 | 7.5 | 0.4
Cc1ccc(CNC(=O)c2ccccc2N)cc1 | 59.8* | -9.6 | -1.2 | i | -2.2 | 79.8* | 59.8*
CCc1ccc(CN2C(=O)c3ccccc3C2C(=O)NC(C)CC)cc1 (centres undefined) | 104.5* | 5.5 | 0.1 | -1.2 | 12.6 | 47.7* | 44.4*
COc1ccc(C)cc1S(=O)(=O)Nc1cccc(-c2cn3cccnc3n2)c1 | 89.3* | 12.1 | 2.0 | -0.4 | 10.3 | 4.7 | -6.4
SMILES | FBA Mtb inh | GDH-TPI counter-1 | 3CLpro inhibitor | Vc quorum ag | PrPC surface inh | Mtb FBA confirm | GDH-TPI counter-2
COc1ccc2nc3oc(C(=O)N4CCC5(CC4)OCCO5)cc3cc2c1 | 50.0* | 13.1 | -0.9 | i | -13.3 | 187.0* | 156.3*
O=C(NCc1cccs1)c1cc2c(s1)CS(=O)(=O)C2 | 0.3 | 2.0 | 1.3 | 1.6 | 2.1 | · | ·
COCc1cc(C)nc(NC2CC(C)(C)NC(C)(C)C2)c1C#N | 62.1* | 7.1 | -1.5 | -0.8 | -1.5 | 83.1* | 78.0*
COC(=O)c1ccccc1NC(=O)c1cnc2sccn2c1=O | -1.7 | 17.6 | 3.9 | -1.7 | -4.3 | · | ·
COc1cc2c(c(OC)c1OC)-c1ccc(OC)c(=O)cc1C(NC(C)=O)CC2 (centres undefined) | -5.5 | 17.1 | 1.6 | i | 1.8 | · | ·
Cc1ccc(-n2c(C)cc(/C=N/NC(=O)Cn3c4ccccc4c(=O)c4ccccc43)c2C)cc1 | 74.0* | 12.5 | -3.3 | -0.6 | 0.5 | 133.3* | 119.1*
C=CCOC(=O)COc1ccc2c3c(c(=O)oc2c1)CCCC3 | 39.8* | 15.2 | · | -5.6 | 8.2 | 62.2* | 41.0*
O=C(NCC(=O)N1CCCCCCC1)c1ccc(Cl)c(Cl)c1 | 1.7 | 0.4 | · | -0.4 | 0.3 | · | ·
CN1CCC(Oc2ccccc2Sc2ccccc2)CC1 | 28.7* | 8.4 | -1.9 | i | -1.4 | 166.8* | 130.0*
COc1cc(CCC(=O)Nc2ccc(Br)c(C(F)(F)F)c2)cc(OC)c1OC | -2.4 | 1.5 | 3.0 | -1.0 | 2.9 | · | ·
CCOC(=O)c1ccc(NC(=O)Nc2ccc3c(c2)OCCO3)cc1 | 0.4 | -1.7 | -1.0 | -0.4 | 11.2 | · | ·
CCc1cc2ccc(C)cc2nc1SCC(=O)Nc1cc(OC)c(OC)cc1C(=O)O | 47.1* | 12.2 | 1.6 | -0.3 | 20.9 | -10.7 | -8.9
COCc1cc(C)nc(N2CCOCC2)c1C#N | 31.5* | 5.6 | 0.2 | 0.0 | -4.8 | 37.2* | 36.6*
Cc1nc(N2CCN(c3ccccn3)CC2)c2c(C)c(C(=O)N3CCN(c4cccc(Cl)c4)CC3)sc2n1 | 0.1 | -5.2 | 10.1 | 2.0 | -11.8 | · | ·
CC(C)C1OC2(C)OC(=N)C1(C#N)C(C#N)(C#N)C2c1ccccc1 (centres undefined) | 50.0* | 5.8 | 0.5 | -0.4 | -3.3 | 94.3* | 82.2*
Cc1ccc(/C=N/N=C2/NC(=O)CS2)o1 | -3.0 | 26.2 | 0.1 | -0.2 | 2.4 | · | ·
CC(=O)Nc1ccc(-c2nc3cc(Cl)ccc3o2)cc1 | 29.5* | 20.8 | -3.0 | -0.4 | 1.7 | + | +
CC(=O)NN1C(=O)c2ccccc2NC1c1ccc(N(C)C)cc1 (centres undefined) | 20.9 | 22.1 | 4.5 | -0.1 | 3.7 | · | ·
O=S(=O)(Nc1ccc(C(O)(C(F)(F)F)C(F)(F)F)cc1)c1cccc2ccccc12 | -4.6 | -2.1 | · | i | 0.3 | · | ·
Cc1ccc(C(O)c2ncc(-c3ccc(Cl)cc3)[nH]2)cc1 (centres undefined) | -1.6 | 6.7 | · | 0.6 | 5.7 | · | ·
O=C(c1cccs1)N1CCc2c([nH]c3ccccc23)C1c1ccccn1 (centres undefined) | 33.8* | 6.5 | 0.2 | · | -0.6 | 0.8 | -4.6
CCN1C(=O)CSc2ccc(C(=O)NCc3ccc(OC)cc3)cc21 | -4.5 | -11.9 | -5.8 | -0.2 | 7.0 | · | ·
O=C(NC(=S)N(CCO)Cc1ccccc1)c1ccc(F)cc1Cl | 1.1 | -3.5 | -2.0 | i | -3.2 | · | ·
Cc1oncc1-c1cn2ccccc2n1 | 22.3 | 6.6 | 4.7 | i | -6.0 | · | ·
CCCCCCCCN1[C@@H](CC(=O)O)c2ccc(C(F)(F)F)cc2S1(=O)=O | -2.5 | 9.5 | · | -1.5 | 0.6 | · | ·

Assay outcomes deposited in PubChem BioAssay by several laboratories.
